Assay results reported in PubChem BioAssay (EPA / NIEHS).
Calls of active or inactive are those of the source. The calls were made as follows: active = hit-call score of the fitted dose curve at least 0.9, where 1 is the maximum; inactive = score below 0.9.

Legend:
[1] = ATG_ERE_CIS: Attagene CIS-FACTORIAL HepG2 Assay for Estrogen Response Element (ERE) (AID 2282940); conditions: HepG2 ERE cis-reporter, Attagene RNA transcript; actives raise or lower the signal
Method in brief: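 HepG2 cells transiently transfected with cis-promoter-driven multiplexed reporter transcription units report endogenous TF activity. After 24 h compound exposure, reporter mRNA is quantified by RT-PCR with capillary electrophoresis fluorescence; bidirectional fitting versus DMSO baseline.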

[2] = ATG_Ets_CIS: Attagene CIS-FACTORIAL HepG2 Assay for human Erythroblast Transformation Specific (ETS) (AID 2282941); conditions: HepG2 ETS cis-reporter transcription, actives raise or lower the signal
Method in brief: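 HepG2 cells transfected with multiple cis-regulated reporter units measuring endogenous ETS-driven transcription, 24 h after dosing. Reporter mRNA quantified by RT-PCR with capillary electrophoresis; bidirectional fit relative to DMSO.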

[3] = biological target: Hepatocyte nuclear factor 3-beta (Homo sapiens) (UniProt Q9Y261); test: ATG_FoxA2_CIS: Attagene CIS-FACTORIAL HepG2 Assay for human Forkhead box A2 (FOXA2) (AID 2282942); conditions: HepG2 cis-reporter transcription factor activity, 24 h; actives raise or lower the signal
Chain of Hepatocyte nuclear factor 3-beta (Homo sapiens) (Q9Y261 whole entry, looked up): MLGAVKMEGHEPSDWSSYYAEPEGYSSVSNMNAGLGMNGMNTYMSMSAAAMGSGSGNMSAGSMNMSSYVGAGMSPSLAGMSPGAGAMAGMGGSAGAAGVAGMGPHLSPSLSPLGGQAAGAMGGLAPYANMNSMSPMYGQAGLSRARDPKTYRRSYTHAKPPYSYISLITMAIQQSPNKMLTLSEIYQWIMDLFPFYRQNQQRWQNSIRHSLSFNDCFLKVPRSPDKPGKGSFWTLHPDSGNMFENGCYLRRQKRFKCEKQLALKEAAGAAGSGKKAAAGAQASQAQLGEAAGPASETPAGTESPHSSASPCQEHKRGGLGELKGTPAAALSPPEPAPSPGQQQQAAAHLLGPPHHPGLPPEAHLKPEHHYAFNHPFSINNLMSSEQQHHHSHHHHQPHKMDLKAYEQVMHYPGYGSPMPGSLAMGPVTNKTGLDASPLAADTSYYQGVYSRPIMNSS
Method in brief: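 Endogenous transcription factor activity is captured via cis-element-driven reporter transcripts in transfected HepG2. Total RNA taken at 24 h post-dosing; labelled RT-PCR products resolved by capillary electrophoresis. Gain or loss fitted versus DMSO.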

[4] = ATG_FoxO_CIS: Attagene CIS-FACTORIAL HepG2 Assay for human Forkhead box O (FoxO) (AID 2282943); conditions: HepG2 Attagene cis-reporter, FoxO element, mRNA; actives raise or lower the signal
Method in brief: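 Human hepatoma HepG2 cells carry transiently introduced reporter transcription units controlled by cis promoter elements. Chemical treatment lasted 24 h, and mRNA signal was compared with DMSO.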

[5] = ATG_GATA_CIS: Attagene CIS-FACTORIAL HepG2 Assay for human GATA Binding Protein (AID 2282944); conditions: HepG2 GATA cis-element reporter, Attagene multiplex mRNA; actives raise or lower the signal
Method in brief: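 HepG2 cells transiently transfected with multiplexed cis-element reporter units reflecting endogenous transcription factor activity; reporter mRNA measured after 24 h dosing by RT-PCR, 6-FAM labeling, HpaI digestion and capillary electrophoresis. Bidirectional fitting versus DMSO baseline.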

[6] = ATG_GLI_CIS: Attagene CIS-FACTORIAL HepG2 Assay for human Zinc Finger Protein GLI1 (AID 2282945); conditions: HepG2, Attagene cis-factorial reporter mRNA, GLI element; actives raise or lower the signal
Method in brief: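 Bidirectional curve fits relative to DMSO, using reporter mRNA levels from RT-PCR plus capillary electrophoresis. Cells were HepG2 transiently carrying cis-regulated reporter constructs, harvested 24 h after dosing.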

[7] = biological target: Bile acid receptor (Homo sapiens) (UniProt Q96RI1); test: ATG_IR1_CIS: Attagene CIS-FACTORIAL HepG2 Assay for human Nuclear Receptor Subfamily 1 Group H Member 4 (NR1H4), IR1 submotif (AID 2282946); conditions: IR1 reporter transcription, actives raise or lower the signal
Chain of Bile acid receptor (Homo sapiens) (Q96RI1 whole entry, looked up, the tested form may be a part): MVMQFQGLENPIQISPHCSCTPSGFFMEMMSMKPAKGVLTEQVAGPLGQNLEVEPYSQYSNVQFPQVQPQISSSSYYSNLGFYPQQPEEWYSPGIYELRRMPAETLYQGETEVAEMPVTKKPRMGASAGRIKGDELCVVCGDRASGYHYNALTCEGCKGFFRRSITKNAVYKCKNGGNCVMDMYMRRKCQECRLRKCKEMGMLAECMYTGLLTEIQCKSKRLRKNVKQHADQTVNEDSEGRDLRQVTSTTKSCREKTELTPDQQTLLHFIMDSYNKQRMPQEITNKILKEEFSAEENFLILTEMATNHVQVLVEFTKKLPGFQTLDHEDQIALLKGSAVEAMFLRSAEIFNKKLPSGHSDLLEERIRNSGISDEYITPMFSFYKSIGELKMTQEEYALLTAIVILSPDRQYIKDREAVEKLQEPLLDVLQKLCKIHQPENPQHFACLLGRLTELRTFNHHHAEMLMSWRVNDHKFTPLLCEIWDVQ
Method in brief: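 Cells (human HepG2) carry transiently transfected cis-promoter reporter transcription units. Compounds are incubated 24 h, total RNA is reverse-transcribed and amplified, and labelled fragments are resolved by capillary electrophoresis. Curves use DMSO as baseline.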

[8] = ATG_GRE_CIS: Attagene CIS-FACTORIAL HepG2 Assay for human Glucocorticoid Response Elements (GRE) (AID 2282947); conditions: HepG2 GRE cis-reporter, Attagene multiplex mRNA; actives raise or lower the signal
Method in brief: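 Assay uses human hepatoma HepG2 cells transfected with cis-promoter reporter units, exposed 24 h. mRNA from reporters detected by RT-PCR plus capillary electrophoresis; DMSO serves as negative control and baseline.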

[9] = ATG_ISRE_CIS: Attagene CIS-FACTORIAL HepG2 Assay for human Interferon Regulatory Factor 1 (IRF1) binding to an Interferon-Stimulated Response Element (ISRE) (AID 2282948); conditions: HepG2 ISRE cis-reporter (Attagene), mRNA transcription readout; actives raise or lower the signal
Method in brief: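 Transiently transfected HepG2 cells carrying cis-element reporter units, dosed 24 hours. Reporter mRNA quantified by RT-PCR, fluorescent primer extension, HpaI digestion and capillary electrophoresis. Bidirectional fitting relative to DMSO.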

[10] = ATG_M_32_CIS: Attagene CIS-FACTORIAL HepG2 Assay for M32 Transcription Factor (Internal Marker) (AID 2282949); conditions: HepG2 Attagene cis-factorial M32 reporter, mRNA; actives raise or lower the signal;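 also: background control marker of the multiplexed CIS panel rather than a real target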
Method in brief: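 Following 24 h chemical exposure of HepG2 cells transiently expressing cis-promoter reporter constructs, reporter transcript levels were determined by RT-PCR with fluorescent labelling and capillary electrophoresis, then fitted bidirectionally against DMSO.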

[11] = biological target: Hypoxia-inducible factor 1-alpha (Homo sapiens) (UniProt Q16665); test: ATG_HIF1a_CIS: Attagene CIS-FACTORIAL HepG2 Assay for human Hypoxia Inducible Factor 1 (HIF1A) (AID 2282951); conditions: HepG2 Attagene cis-factorial HIF1a reporter transcription; actives raise or lower the signal
Chain of Hypoxia-inducible factor 1-alpha (Homo sapiens) (Q16665 whole entry, looked up): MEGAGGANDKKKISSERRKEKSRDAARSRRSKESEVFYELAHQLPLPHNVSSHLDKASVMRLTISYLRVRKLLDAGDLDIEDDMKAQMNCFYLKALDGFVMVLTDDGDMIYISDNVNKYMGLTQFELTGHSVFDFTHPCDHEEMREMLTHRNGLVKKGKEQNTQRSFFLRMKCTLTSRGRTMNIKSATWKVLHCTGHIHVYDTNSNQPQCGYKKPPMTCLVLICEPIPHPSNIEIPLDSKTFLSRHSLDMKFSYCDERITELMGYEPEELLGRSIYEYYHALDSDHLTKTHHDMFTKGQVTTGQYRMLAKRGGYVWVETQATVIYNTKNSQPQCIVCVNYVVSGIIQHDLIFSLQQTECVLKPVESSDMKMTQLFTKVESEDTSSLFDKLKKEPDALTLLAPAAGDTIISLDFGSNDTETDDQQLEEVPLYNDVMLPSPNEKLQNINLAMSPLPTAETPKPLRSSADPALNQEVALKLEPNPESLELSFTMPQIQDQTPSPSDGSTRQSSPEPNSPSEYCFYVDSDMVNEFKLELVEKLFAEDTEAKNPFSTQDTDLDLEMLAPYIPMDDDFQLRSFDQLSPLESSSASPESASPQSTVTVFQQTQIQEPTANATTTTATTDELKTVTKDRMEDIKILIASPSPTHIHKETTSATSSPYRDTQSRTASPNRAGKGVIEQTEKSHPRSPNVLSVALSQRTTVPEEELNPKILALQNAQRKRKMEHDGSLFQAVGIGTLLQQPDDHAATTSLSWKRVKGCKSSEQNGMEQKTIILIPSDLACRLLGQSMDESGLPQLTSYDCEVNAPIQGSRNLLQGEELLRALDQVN
Method in brief: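 Activity is fitted in both directions relative to DMSO. Reporter transcripts are read by RT-PCR, fluorescent primer extension and capillary electrophoresis after 24 h chemical treatment. The cells are HepG2 carrying transiently transfected cis-element-driven reporter units responding to endogenous factors.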

[12] = biological target: Hepatocyte nuclear factor 6 (Homo sapiens) (UniProt Q9UBC0); test: ATG_HNF6_CIS: Attagene CIS-FACTORIAL HepG2 Assay for human Hepatocyte Nuclear Factor 6 (HNF6) (AID 2282952); conditions: HepG2 Attagene cis-factorial HNF6 reporter transcription; actives raise or lower the signal
Chain of Hepatocyte nuclear factor 6 (Homo sapiens) (Q9UBC0 whole entry, looked up): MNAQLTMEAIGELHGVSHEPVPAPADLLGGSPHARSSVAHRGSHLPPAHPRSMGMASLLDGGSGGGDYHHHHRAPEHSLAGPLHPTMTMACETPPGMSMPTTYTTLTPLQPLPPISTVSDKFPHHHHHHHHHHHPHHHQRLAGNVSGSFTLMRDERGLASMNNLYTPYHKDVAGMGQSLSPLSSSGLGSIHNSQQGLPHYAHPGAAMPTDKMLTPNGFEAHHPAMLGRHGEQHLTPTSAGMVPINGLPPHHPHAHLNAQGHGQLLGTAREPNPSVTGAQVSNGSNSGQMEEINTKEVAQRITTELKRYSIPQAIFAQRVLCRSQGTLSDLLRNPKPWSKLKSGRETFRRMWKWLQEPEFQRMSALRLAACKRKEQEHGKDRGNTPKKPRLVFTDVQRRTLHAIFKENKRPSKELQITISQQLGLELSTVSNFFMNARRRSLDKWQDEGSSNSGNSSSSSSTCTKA
Method in brief: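 Transiently transfected HepG2 cells expressing cis-regulated reporter transcription units were exposed to chemical for 24 h in a 24-well format. Reporter transcript abundance was determined by fluorescence capillary electrophoresis.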

[13] = biological target: Heat shock factor protein 1 (Homo sapiens) (UniProt Q00613); test: ATG_HSE_CIS: Attagene CIS-FACTORIAL HepG2 Assay for human Heat Shock Transcription Factor 1 (HSE) (AID 2282953); conditions: HepG2 HSE cis-reporter, Attagene RNA transcription; actives raise or lower the signal
Chain of Heat shock factor protein 1 (Homo sapiens) (Q00613 whole entry, looked up): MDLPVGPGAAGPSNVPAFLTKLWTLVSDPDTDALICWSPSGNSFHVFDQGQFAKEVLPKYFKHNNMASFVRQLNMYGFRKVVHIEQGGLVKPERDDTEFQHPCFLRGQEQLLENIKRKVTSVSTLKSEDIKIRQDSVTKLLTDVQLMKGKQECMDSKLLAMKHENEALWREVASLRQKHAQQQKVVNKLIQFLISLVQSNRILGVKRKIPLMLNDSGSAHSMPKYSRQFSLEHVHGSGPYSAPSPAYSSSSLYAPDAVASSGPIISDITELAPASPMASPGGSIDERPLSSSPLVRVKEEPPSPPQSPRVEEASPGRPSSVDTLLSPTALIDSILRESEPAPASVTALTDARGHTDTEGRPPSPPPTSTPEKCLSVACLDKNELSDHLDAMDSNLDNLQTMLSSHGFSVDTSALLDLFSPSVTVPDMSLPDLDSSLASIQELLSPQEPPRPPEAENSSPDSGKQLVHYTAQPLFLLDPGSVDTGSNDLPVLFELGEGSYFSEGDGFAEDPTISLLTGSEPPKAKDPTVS
Method in brief: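 HepG2 cells transiently transfected with multiple reporter transcription units under cis-regulatory promoter control, measuring endogenous transcription factor activity. After 24 h chemical exposure, reporter mRNA quantified by RT-PCR, fluorescent labelling, HpaI digestion and capillary electrophoresis; bidirectional fit versus DMSO.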

[14] = ATG_PBREM_CIS: Attagene CIS-FACTORIAL HepG2 Assay for human Phenobarbital-responsive Enhancer Module (PBREM) (AID 2282955); conditions: HepG2 PBREM cis-reporter, Attagene multiplexed transcription; actives raise or lower the signal
Method in brief: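 Endogenous transcription factor activity was read from reporter transcripts in transiently transfected human HepG2 liver cells after 24 h dosing. RT-PCR products were fluorescently labelled, HpaI-cut and sized by capillary electrophoresis; activity fitted bidirectionally against DMSO baseline.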

[15] = biological target: Paired box protein Pax-6 (Homo sapiens) (UniProt P26367); test: ATG_Pax6_CIS: Attagene CIS-FACTORIAL HepG2 Assay for human Paired Box 6 (PAX6) (AID 2282956); conditions: HepG2 CIS-FACTORIAL PAX6 reporter transcription, RNA readout; actives raise or lower the signal
Chain of Paired box protein Pax-6 (Homo sapiens) (P26367 whole entry, looked up): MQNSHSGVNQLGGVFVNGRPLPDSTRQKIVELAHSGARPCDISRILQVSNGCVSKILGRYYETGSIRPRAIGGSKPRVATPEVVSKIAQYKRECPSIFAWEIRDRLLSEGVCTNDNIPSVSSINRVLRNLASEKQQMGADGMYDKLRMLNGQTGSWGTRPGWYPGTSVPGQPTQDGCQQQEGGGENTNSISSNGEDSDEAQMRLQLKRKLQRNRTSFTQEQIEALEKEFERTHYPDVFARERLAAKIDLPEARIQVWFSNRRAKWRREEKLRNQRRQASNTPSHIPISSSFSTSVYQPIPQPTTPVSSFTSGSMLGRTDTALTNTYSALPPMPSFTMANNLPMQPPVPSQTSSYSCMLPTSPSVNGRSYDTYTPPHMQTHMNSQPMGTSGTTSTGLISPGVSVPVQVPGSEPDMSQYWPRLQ
Method in brief: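 HepG2 cells transiently transfected with cis-promoter-driven multiplexed reporter units sensing endogenous transcription factor activity; 24 h chemical exposure. Reporter mRNA quantified by RT-PCR, 6-FAM labelling, HpaI digestion and capillary electrophoresis; bidirectional fit versus DMSO baseline.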

[16] = ATG_PXRE_CIS: Attagene CIS-FACTORIAL HepG2 Assay for human Pregnane X Receptor Element (PXRE) (AID 2282957); conditions: HepG2 Attagene CIS-FACTORIAL PXRE reporter, mRNA; actives raise or lower the signal
Method in brief: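 Cis-element reporter mRNA in human hepatoma HepG2 cells is measured 24 h post-dosing by RT-PCR, primer-extension labeling and capillary electrophoresis; gain or loss of signal is fitted relative to DMSO.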

[17] = ATG_PPRE_CIS: Attagene CIS-FACTORIAL HepG2 Assay for human Peroxisome Proliferator-activated Response Element (PPRE) (AID 2282958); conditions: HepG2 PPRE cis-element reporter, Attagene transcription factor profiling; actives raise or lower the signal
Method in brief: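 Endogenous PPRE-driven transcription is measured in HepG2 cells carrying transfected multi-reporter constructs. Reporter transcripts are quantified by RT-PCR, HpaI digestion and capillary electrophoresis 24 h after dosing. DMSO baseline, bidirectional fit.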

[18] = ATG_RORE_CIS: Attagene CIS-FACTORIAL HepG2 Assay for human RAR-related Orphan Receptor Element (RORE) (AID 2282959); conditions: HepG2 Attagene cis-factorial RORE reporter, mRNA; actives raise or lower the signal
Method in brief: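 RORE reporter transcripts reflecting endogenous factor activity were read after 24 h compound exposure of transfected HepG2 cells, using reverse transcription, PCR, fluorescent labelling and capillary electrophoresis sizing. Gain or loss fitted against DMSO.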

[19] = ATG_M_06_CIS: Attagene CIS-FACTORIAL HepG2 Assay for M06 Transcription Factor (Internal Marker) (AID 2282950); conditions: HepG2 Attagene CIS-FACTORIAL M06 internal marker reporter; actives raise or lower the signal
Method in brief: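 HepG2 cells transiently transfected with cis-regulated multiple reporter transcription units were exposed to chemical for 24 h; reporter mRNA was quantified by RT-PCR, 6-FAM primer labelling, HpaI digestion and capillary electrophoresis, fitted bidirectionally against DMSO.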

[20] = ATG_MRE_CIS: Attagene CIS-FACTORIAL HepG2 Assay for human Metal Responsive Element (MRE) (AID 2282954); conditions: HepG2 MRE cis-reporter transcription, Attagene multiplex; actives raise or lower the signal
Method in brief: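 After a 24 h chemical exposure, transiently transfected HepG2 cells yield RNA whose reporter sequences are amplified, FAM-labelled and sized by capillary electrophoresis. Curves are fitted bidirectionally relative to DMSO.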

Measured: AC50

OC(Cc1ccccc1Cl)(Cn1cncn1)C1(Cl)CC1 (configuration not stated)
active: [14] 19800 nM | [16] 8320 nM
not listed: [19] | [20]
inactive: all other assays above

Nc1cccnc1
not listed: [8] | [16]
inactive: all other assays above

C=CCc1ccccc1O
active: [1] 29200 nM | [16] 29300 nM
not listed: [14] | [17] | [19]
inactive: all other assays above

Cc1cc(-c2cc(C)c(N)c(C)c2)cc(C)c1N
active: [16] 26500 nM
not listed: [7]
inactive: all other assays above

CCOC(=O)c1ccccc1S(=O)(=O)NC(=O)Nc1nc(Cl)cc(OC)n1
active: [16] 5490 nM
not listed: [20]
inactive: all other assays above

C=C(C)[C@@H]1CC=C(C=O)CC1
active: [20] 85200 nM | [16] 9250 nM
not listed: [8] | [14] | [17]
inactive: all other assays above

CCC[CH2][Sn]([Cl])([Cl])[CH2]CCC
inactive: [2] | [3] | [5] | [8] | [10] | [12] | [14]
active: [1] 312 nM | [4] 660 nM | [6] 1540 nM | [7] 1730 nM | [9] 1990 nM | [11] 1240 nM | [13] 818 nM | [20] 1240 nM | [15] 1460 nM | [16] 865 nM | [17] 62.5 nM | [18] 584 nM
